Source: PubChem (National Center for Advancing Translational Sciences (NCATS))
Hits are enriched below; roughly 19% of the tested compounds scored in any of these assays.
HT1080 IDH1KD tx: kills HT-1080 cells with IDH1 knockdown; HT-1080 IDH1 knockdown viability, ATP luminescence, 48 h; Potency, µM (top dose mostly 46.1 µM), actives largely listed as cytotoxic; 2% of 360,000 active; AID 686971
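CellTiter-Glo luminescence after 48 h compound exposure at 37 degrees C of IDH1-knockdown HT-1080 cells in 5% FBS RPMI. %Activity scaled between DMSO wells and cell-free media wells, with curves fitted and assigned curve classes.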
DT40 TDP1 CPT: growth inhibition of DT40 Tdp1-/-;hTDP1 cells with camptothecin (screen for TDP1 inhibitors). chicken DT40 Tdp1-/-;hTDP1 cells + 20 nM CPT, ATP luminescence, 48 h. Potency, µM (doses to about 46.2 µM), most hits filed as inhibitors. 12% of 420,000 active. AID 686979; further: nearly all actives have a fitted effect of over 55% in size
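Chicken DT40 Tdp1-/- cells stably complemented with human TDP1 were seeded at 400 cells/well in medium containing 20 nM camptothecin, exposed to pin-transferred compounds, and grown at 37 °C for at least 48 hr. Viability was read as ATP luminescence.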
IL1B secr inh: blocks inflammasome-driven IL-1 beta release. THP-1 LPS/ATP IL-1B secretion, AlphaLISA, 16 h; stronger effect = lower value. activity change, % at 57.5 µM. 4.7% of 360,000 active; in the data active means activity change below about -50%; inconclusive means mostly about -30% to -49%
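THP-1 cells pretreated 1 hr with compounds (up to 57.5 uM final), then stimulated with LPS (250 ng/mL final) plus ATP (1.25 mM final); secreted IL-1B measured by AlphaLISA after 16 hr, decreased signal indicating inhibition.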
TDP1 cell noCPT: qHTS for Inhibitors of human tyrosyl-DNA phosphodiesterase 1 (TDP1): qHTS in cells in absence of CPT; Potency, µM (series often up to 46.2 µM), actives largely listed as inhibitors; DT40 Tdp1-/- hTDP1 cells, no CPT, ATP luminescence, 48 h; AID 686978, 2013; 15% of 420,000 active; further: nearly all actives have a fitted effect of over 55% in size
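Readout: luminescence from CellTiter-Glo after 30 min in the dark at RT. Cells: DT40 Tdp1-/- with stable hTDP1, 400/well. Exposure: compounds alone, ≥48 hr, 37 °C.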
HT1080-NT tox: kills 2HG-producing HT-1080-NT fibrosarcoma cells. AID 686970. Potency, µM (series often up to 46.1 µM), actives largely listed as cytotoxic. HT-1080-NT fibrosarcoma viability, CellTiter-Glo ATP luminescence, 48 h. 1.6% of 360,000 active;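 further: NT is the 2HG producing partner of a matched IDH1 knockdown line; nearly all actives have a fitted effect of over 55% in size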
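Toxicity toward the 2HG-producing NT line was scored as %Activity, normalised to DMSO and no-cell wells, from CellTiter-Glo luminescence after 48 hours' treatment.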
Hits are given with their value; n = inactive; u = inconclusive; x = no result shown; [ ] = dose if it differs, or a comment. Unless noted, the call rests on the fitted dose curve; in most records, active means well fitted curve in the direction sought with a large enough effect; inconclusive means small, poorly fitted or top-dose-only effect, or another doubt; inactive means no such curve, though single readings can be large; an effect the other way counts as inactive or inconclusive.

SMILES	HT1080 IDH1KD tx	DT40 TDP1 CPT	IL1B secr inh	TDP1 cell noCPT	HT1080-NT tox
O=C(Nc1ccccc1C(F)(F)F)C1CC(=O)N(c2ccccc2F)C1 (stereo not drawn)	n	n	n	n	n
COC(=O)c1c(NC(=O)c2ccoc2C)sc(C)c1C	n	n	n	n	n
COc1ccc(-c2noc(CCCC(=O)N3CCN(c4cc(C)ccc4C)CC3)n2)cc1	n	u	n	u	n
COC(=O)c1[nH]c2c(c1C)C(=O)CC(c1cc(OC)c(OC)c(OC)c1)C2 (stereo not drawn)	n	23µM	n	12µM	n
COc1ccc(NC(=O)CC2Nc3cc(C)c(C)cc3NC2=O)c([N+](=O)[O-])c1 (stereo not drawn)	n	u	n	5.8µM	n
CCCCn1c(N)c(N(Cc2ccccc2OC)C(=O)CN2C(=O)NC3(CCCC3)C2=O)c(=O)[nH]c1=O	n	n	n	n	n
Cc1onc(-c2ccccc2)c1-c1ccnn1S(=O)(=O)c1ccc(Cl)cc1	n	n	x	n	n
CCOC(=O)C1=C(CSc2nc3ccccc3s2)NC(=O)NC1c1ccc(OC)cc1 (stereo not drawn)	u	21µM	-86	18µM	u
O=C(C1COc2ccccc2O1)N1CCN(S(=O)(=O)c2ccccc2)CC1 (stereo not drawn)	n	n	n	n	n
Cc1ccc(CNC(=O)c2c(-c3ccccc3F)noc2C)o1	x	n	x	n	x
CCC(=O)N1CCc2cc(CNS(=O)(=O)c3c(C)cc(C)cc3C)ccc21	x	u	x	20.6µM	x
COc1cccc(N2C(=O)C3NN=C(C(=O)CN4C(=O)c5ccccc5C4=O)C3C2=O)c1 (stereo not drawn)	n	n	n	n	n
CCN(CC)C(=O)c1ccc(C(=O)c2c(C)cc(C)cc2C)cc1	n	18µM	n	21µM	n
O=C(NCC(c1ccc(Cl)cc1)N1CCCCC1)c1ccc(F)cc1 (stereo not drawn)	x	13µM	x	13µM	x
CC(NC(=O)c1ccco1)c1cccc2ccccc12 (stereo not drawn)	n	u	n	n	n
CCOC(=O)Cc1csc(SCC(=O)Nc2cccc(Cl)c2)n1	n[9.24 µM]	u	n	15µM	n
COC(=O)c1c(NC(=O)Cc2coc3cc(C)cc(C)c23)sc2c1CCC2	x	n	x	u	x
CC1=C(C(=O)Nc2ccccc2C(=O)NCc2ccccc2)SCCO1	n	u	n	u	n
COc1ccc(CNC(=O)Nc2ccc3c(c2)N(C)C(=O)CS3)cc1	n	u	n	u	n
O=c1c2c(nc3c(-c4ccccc4)c[nH]n13)CCCC2	n	23.1µM	n	23.1µM	n
N#Cc1ccc2c(=O)n(-c3ccccc3)sc2c1	n	3.3µM	n	2.6µM	n
O=[N+]([O-])c1cccc2c(N3CCCC3)ccnc12	u	8.2µM	-64	8.2µM	n
Cc1cccc(NC(=O)c2cnn(C)c2)c1C	n	n	n	n	n
Cc1ccc(C2C(C#N)=C(N)Oc3cc(C)oc(=O)c32)o1 (stereo not drawn)	u	18µM	n	18µM	n
CCN1C(=O)C2C(c3cccc(F)c3)NC(C)(C(=O)OC)C2C1=O (stereo not drawn)	n	n	n	n	n
SMILES	HT1080 IDH1KD tx	DT40 TDP1 CPT	IL1B secr inh	TDP1 cell noCPT	HT1080-NT tox
Cc1ccc2c(n1)sc1c(-c3ccc(Br)cc3)c(C#N)c(N)nc12	n	u	n	18µM	n
CC1=CC(C)(C)N2C(=O)C3(SCC(=O)N3c3ccc(F)cc3)c3cc(C)cc1c32 (stereo not drawn)	n	29µM	n	10µM	n
COc1ccc(C(=O)/C=C/c2ccc(OC)c(COc3ccccc3F)c2)cc1	n	25.9µM	-89.7	u	n
COc1ccc2[nH]c3c(c2c1)CCN1C(=O)C(CC(=O)NCc2ccco2)C[C@H](C(=O)N(C(C)C)C(C)C)[C@@]31C (stereo partly drawn)	n	u	n	u	n
Cc1nnnn1/C(=C\c1ccccc1)C(=O)OCC(=O)NC1CCCCC1	18.4µM	13µM	-103.3	14.6µM	u
Cc1ccc(C)c(N2CCN(C(=O)c3c4c(nc5ccccc35)C(=O)N(C3CCCCC3)C4)CC2)c1	x	16.4µM	x	18.4µM	x
Cc1cc(C)nc(SCC(=O)Nc2nonc2N)n1	n	n	n	n	n
NC(=O)c1cccc(S(=O)(=O)N2CCCCC2)c1	n	n	n	n	n
O=C(CSc1nc2ccccc2c(=O)n1CCCN1CCOCC1)c1c[nH]c2ccccc12	u	u	-110	u	u
